The values that follow come from the antibiotic and cytotoxicity screens of Wong et al. (2023).

About 1,500 (3.8%) of roughly 39,000 compounds were called active. The list comes from a sample in which actives are over-represented; it also holds similar structures and randomly drawn compounds.

The experiment concerns HSkMC (human skeletal muscle cells). Briefly: cytotoxicity call (relative viability < 0.9). The conditions noted are these: 10 µM.
For the compound `C[C@@H]1CCCCO[C@H](CN(C)CC2CCCCC2)[C@@H](C)CN([C@H](C)CO)C(=O)c2cc(NC(=O)Nc3ccccc3)ccc2O1`, the cytotoxicity call was “inactive”.

`C[C@@H]1CN([C@@H](C)CO)C(=O)c2cc(NC(=O)Nc3cccc4ccccc34)ccc2O[C@H]1CN(C)Cc1ccc(-c2ccccc2)cc1`: the cytotoxicity call was “inactive”. Next, `CC(C)CC#Cc1ccc2c(c1)O[C@@H](CN(C)C(=O)Cc1cccnc1)[C@H](C)CN([C@@H](C)CO)S2(=O)=O`: “inactive”; `C[C@@H]1CN([C@@H](C)CO)C(=O)c2cc(NC(=O)Nc3ccc4c(c3)OCO4)ccc2O[C@H]1CN(C)C(=O)Nc1ccc(C(F)(F)F)cc1`: “inactive”. Next, `COc1ccc(S(=O)(=O)N(C)C[C@@H]2Oc3ccc(NC(=O)Nc4cccc5ccccc45)cc3C(=O)N([C@@H](C)CO)C[C@H]2C)cc1`: “active”; `O=C1c2c(O)ccc(O)c2C(=O)c2c(NCCNCCO)ccc(NCCNCCO)c21`: “active”; `C[C@@H]1CN([C@H](C)CO)C(=O)c2cc(NC(=O)CCCCCC(=O)Nc3ccccc3N)ccc2O[C@H]1CN(C)Cc1ccc(-c2ccccc2)cc1`: “active”. Next, `C[C@@H]1CN([C@H](C)CO)C(=O)Cc2cc(NC(=O)Cc3cn(C)c4ccccc34)ccc2O[C@@H]1CN(C)Cc1ccc(-c2ccccc2)cc1`: “inactive”; `CN(Cc1ccc(/C=C/C(=O)Nc2ccc(-c3cccs3)cc2N)cc1)CC12CC3CC(CC(C3)C1)C2`: “inactive”; `COCCOC(=O)N1C(=O)[C@@]2(c3cc(C#CC4=CCCCC4)ccc31)[C@H](c1ccccc1OCCO)N1[C@H](c3ccccc3)[C@H](c3ccccc3)OC(=O)[C@H]1[C@@H]2C(=O)N1CCc2cc(OC)c(OC)cc2C1`: “inactive”.

As for `CN1C(=O)c2cc(NC(=O)Nc3cccc(C#N)c3)ccc2OC[C@H]2O[C@@H](CC(=O)Nc3ccc4c(c3)CCC4)CC[C@@H]21`, the cytotoxicity call is “inactive”. In the case of `O=C(C[C@@H]1C[C@H]2c3cc(NC(=O)C4CCOCC4)ccc3O[C@H]2[C@@H](CO)O1)NCc1cc(F)ccc1F` it was “inactive”; in that of `COc1ccc(NC(=O)Nc2cccc3c2O[C@@H](CN(C)CC2CCCCC2)[C@H](C)CN([C@@H](C)CO)C3=O)cc1`, “inactive”; in that of `C[C@H]1CN([C@@H](C)CO)C(=O)c2cccc(NC(=O)Nc3ccccc3)c2O[C@@H]1CN(C)Cc1ccc(Oc2ccccc2)cc1`, “active”. In the case of `C[C@@H]1CN([C@H](C)CO)C(=O)Cc2cc(NC(=O)Nc3ccc(F)cc3)ccc2O[C@@H]1CN(C)Cc1ccc(Cl)c(Cl)c1` it was “active”; in that of `C[C@@H]1CN([C@H](C)CO)C(=O)c2cccc(NC(=O)Nc3ccc(C(F)(F)F)cc3)c2O[C@H]1CN(C)Cc1ccc(C(F)(F)F)cc1`, “inactive”; in that of `Cc1noc(C)c1S(=O)(=O)N(C)C[C@@H]1OCCCC[C@@H](C)Oc2ccc(NC(=O)Nc3ccccc3)cc2C(=O)N([C@H](C)CO)C[C@H]1C`, “inactive”. Consider `C[C@@H]1CN([C@@H](C)CO)C(=O)Cc2cc(NC(=O)CCCCCC(=O)Nc3ccccc3N)ccc2O[C@@H]1CN(C)Cc1ccc(C(F)(F)F)cc1`, for which the cytotoxicity call was “active”. In the case of `C[C@@H]1CN([C@H](C)CO)C(=O)c2cc(NS(=O)(=O)c3cn(C)cn3)ccc2O[C@@H]1CN(C)Cc1ccncc1` it was “inactive”. Next, `CC(C)C[C@H](NC(=O)[C@@H](Cc1c[nH]c2ccccc12)NC(=O)[C@H](Cc1ccc(O)cc1)NC(=O)[C@H](CO)NC(=O)[C@H](Cc1c[nH]c2ccccc12)NC(=O)[C@H](Cc1cnc[nH]1)NC(=O)[C@@H]1CCC(=O)N1)C(=O)N[C@@H](CCCNC(=N)N)C(=O)N1CCC[C@H]1C(=O)NCC(N)=O`: “inactive”; `C[C@@H]1CN([C@H](C)CO)C(=O)CCCn2nncc2CO[C@@H]1CN(C)Cc1cccc2c1OCCCO2`: “inactive”; `C[C@H](CO)N1C[C@H](C)[C@@H](CN(C)Cc2ccc(Cl)c(Cl)c2)Oc2c(NC(=O)Nc3cccc4ccccc34)cccc2C1=O`: “active”. In the case of `C[C@H](CO)N1C[C@H](C)[C@@H](CN(C)C(=O)NC2CCCCC2)OCCCC[C@H](C)Oc2ccc(NC(=O)C3CCCCC3)cc2C1=O` it was “inactive”.

For the compound `O=C(NCCN1CCOCC1)c1ccccn1`, the cytotoxicity call was “inactive”. For the compound `C[C@@H]1CN([C@@H](C)CO)C(=O)c2cccc(NC(=O)c3nc4ccccc4s3)c2O[C@H]1CN(C)C(=O)Nc1ccc(C(F)(F)F)cc1`, the cytotoxicity call was “inactive”. In the case of `C[C@H]1CCCCO[C@@H](CN(C)C(=O)Nc2ccc3c(c2)OCO3)[C@@H](C)CN([C@@H](C)CO)C(=O)c2cc(NC(=O)c3ccccc3)ccc2O1` it was “inactive”. Next, `CCCCCCCCCCCCC[N+](C)(C)Cc1ccccc1.O.[Cl-]`: “active”. Next, `C[C@@H]1CCCCO[C@H](CN(C)Cc2ccc(Cl)c(Cl)c2)[C@H](C)CN([C@@H](C)CO)C(=O)c2cc(NC(=O)Cc3ccccc3)ccc2O1`: “inactive”.

For `C[C@@H]1CCCCO[C@@H](CN(C)C(=O)Nc2ccc(F)cc2)[C@@H](C)CN([C@H](C)CO)C(=O)c2cc(NC(=O)CCCN(C)C)ccc2O1`, the cytotoxicity call is “inactive”. Next, `C[C@H]1CN([C@@H](C)CO)C(=O)Cc2cc(NC(=O)Cc3cn(C)c4ccccc34)ccc2O[C@H]1CN(C)Cc1ccc(C(=O)Nc2ccccc2N)cc1`: “inactive”. Take `C[C@H](CO)N1C[C@H](C)[C@H](CN(C)S(=O)(=O)c2ccc(Cl)cc2)Oc2c(NC(=O)c3ccc(-c4nccs4)cc3)cccc2C1=O`: the cytotoxicity call was “inactive”. Next, `C[C@H]1CN([C@@H](C)CO)C(=O)c2cccc(NC(=O)NC3CCCCC3)c2O[C@@H]1CN(C)C(=O)Nc1ccc(C(F)(F)F)cc1`: “inactive”; `C[C@H]1CN([C@@H](C)CO)C(=O)c2cc(C#CC3(O)CCCC3)cnc2O[C@@H]1CN(C)C(=O)Cc1ccncc1`: “inactive”; `CO[C@@H]1CN(C)C(=O)c2cc(NS(=O)(=O)c3ccccc3C)ccc2OC[C@H](C)N(S(C)(=O)=O)C[C@H]1C`: “inactive”. In the case of `C[C@@H]1CCCCO[C@H](CN(C)Cc2ccc(C(F)(F)F)cc2)[C@H](C)CN([C@@H](C)CO)C(=O)c2cc(NC(=O)Nc3ccc4c(c3)OCO4)ccc2O1` it was “inactive”; in that of `C[C@@H]1CN([C@@H](C)CO)C(=O)Cc2cc(NS(=O)(=O)c3ccc(Cl)cc3)ccc2O[C@H]1CN(C)Cc1ccc(Cl)c(Cl)c1`, “active”; in that of `O=C(NO)c1cn(CC(=O)N2CCC3(CC2)C(=O)NCN3c2ccccc2)nn1`, “inactive”. In the case of `O=C(C[C@H]1C[C@H]2c3cc(NC(=O)Nc4ccccc4F)ccc3O[C@H]2[C@@H](CO)O1)NCc1ccc(Oc2ccccc2)cc1`, the cytotoxicity call was “active”.

With `CC(C)CC(NC(=O)C(C)NC(=O)CNC(=O)C(NC=O)C(C)C)C(=O)NC(C)C(=O)NC(C(=O)NC(C(=O)NC(C(=O)NC(Cc1c[nH]c2ccccc12)C(=O)NC(CC(C)C)C(=O)NC(Cc1c[nH]c2ccccc12)C(=O)NC(CC(C)C)C(=O)NC(Cc1c[nH]c2ccccc12)C(=O)NC(CC(C)C)C(=O)NC(Cc1c[nH]c2ccccc12)C(=O)NCCO)C(C)C)C(C)C)C(C)C` (stereo unspecified) [GRAMICIDIN (gramicidin A shown) ], the cytotoxicity call was “active”. Next, `C[C@H]1CN([C@@H](C)CO)C(=O)Cc2cc(NS(=O)(=O)c3cn(C)cn3)ccc2O[C@H]1CN(C)S(=O)(=O)c1ccc(Cl)cc1`: “inactive”.

On to `C[C@@H]1CN([C@@H](C)CO)C(=O)c2cc(NC(=O)Cc3cn(C)c4ccccc34)ccc2O[C@H]1CN(C)Cc1ccc(Oc2ccccc2)cc1`, for which the cytotoxicity call is “inactive”. In the case of `C[C@@H]1CCCCO[C@@H](CN(C)Cc2ccc3c(c2)OCO3)[C@@H](C)CN([C@@H](C)CO)C(=O)c2cc(NC(=O)Cc3ccccc3)ccc2O1` it was “inactive”; in that of `C[C@@H]1CCCCO[C@@H](CN(C)Cc2ccc(C(=O)O)cc2)[C@@H](C)CN([C@@H](C)CO)C(=O)c2cc(NS(=O)(=O)c3cccs3)ccc2O1`, “inactive”; in that of `C[C@H](CO)N1C[C@H](C)[C@@H](CN(C)C(=O)Cc2ccccn2)Oc2cc(-c3cccc(C(=O)N(C)C)c3)ccc2S1(=O)=O`, “inactive”. Take `COc1ccccc1CN(C)C[C@H]1OCc2ccccc2-c2c(n(C)c3ccccc23)C(=O)N([C@H](C)CO)C[C@H]1C`: the cytotoxicity call is “inactive”. Next, `C[C@H](CO)N1C[C@H](C)[C@H](CN(C)C(=O)Nc2cccc(C(F)(F)F)c2)OCc2ccccc2-c2c(n(C)c3ccccc23)C1=O`: “active”; `C[C@@H]1CCCCO[C@@H](CN(C)S(=O)(=O)c2cn(C)cn2)[C@H](C)CN([C@@H](C)CO)C(=O)c2cc(NC(=O)CCCN(C)C)ccc2O1`: “inactive”.

Regarding `COc1ccc([C@H]2CC=CC[C@H](C)Oc3ccccc3C(=O)N(C)[C@@H](Cc3ccccc3)C(=O)N2)c(OC)c1`, the cytotoxicity call is “inactive”. In the case of `Cc1noc(C)c1NC(=O)N(C)C[C@H]1Oc2c(NS(=O)(=O)c3cn(C)cn3)cccc2C(=O)N([C@@H](C)CO)C[C@H]1C` it was “inactive”.

For the compound `C[C@H]1CN([C@@H](C)CO)S(=O)(=O)c2ccc(C#Cc3ccncc3)cc2O[C@@H]1CN(C)C(=O)C1CCCCC1`, the cytotoxicity call was “inactive”. In the case of `C[C@@H]1CN([C@@H](C)CO)C(=O)c2cccc(NS(=O)(=O)c3cn(C)cn3)c2O[C@@H]1CN(C)C(=O)NC1CCCCC1` it was “inactive”; in that of `C[C@@H]1CN([C@@H](C)CO)C(=O)Cc2cc(NS(=O)(=O)c3cn(C)cn3)ccc2O[C@H]1CN(C)CC1CCCCC1`, “inactive”. In the case of `C[C@@H]1CN([C@H](C)CO)C(=O)c2cc(NC(=O)Cc3ccccc3)ccc2O[C@@H](C)CCCCO[C@H]1CN(C)C(=O)Nc1cccc2ccccc12` it was “inactive”; in that of `O=C(C[C@H]1CC[C@@H]2[C@H](COC[C@H](O)CN2S(=O)(=O)c2ccc(F)cc2)O1)NCCN1CCCCC1`, “inactive”; in that of `CC1=Nc2ccccc2NC(C)(C)C1`, “inactive”. In the case of `C[C@@H]1CN([C@@H](C)CO)C(=O)c2cc(NS(=O)(=O)c3ccc(Cl)cc3)ccc2O[C@H]1CN(C)Cc1ccc(Cl)c(Cl)c1` it was “active”. For `C[C@@H]1CN([C@H](C)CO)C(=O)c2cc(NS(=O)(=O)c3ccccc3)ccc2O[C@H]1CN(C)Cc1ccc(-c2ccccc2)cc1`, the cytotoxicity call is “inactive”. In the case of `COc1ccc(S(=O)(=O)Nc2ccc3c(c2)C(=O)N([C@H](C)CO)C[C@@H](C)[C@H](CN(C)Cc2ccc(Oc4ccccc4)cc2)O3)cc1` it was “inactive”; in that of `CO[C@@H]1CN(C)C(=O)c2ccc(NS(=O)(=O)c3cccc(C)c3)cc2OC[C@@H](C)N(Cc2cc(F)ccc2F)C[C@H]1C`, “inactive”. For `C[C@H]1CN([C@@H](C)CO)C(=O)Cc2cc(NC(=O)Nc3ccc(C(F)(F)F)cc3)ccc2O[C@@H]1CN(C)Cc1ccccc1`, the cytotoxicity call is “inactive”. In the case of `C[C@@H]1CN([C@@H](C)CO)C(=O)c2cc(NS(=O)(=O)c3cccs3)ccc2O[C@@H](C)CCCCO[C@@H]1CN(C)Cc1ccc2c(c1)OCO2` it was “inactive”. For the compound `Cc1ccc(CN)cc1Cl`, the cytotoxicity call is “inactive”.

In the case of `Cc1noc(C)c1S(=O)(=O)N(C)C[C@H]1Oc2ccc(NC(=O)Cc3ccccc3)cc2CC(=O)N([C@@H](C)CO)C[C@H]1C`, the cytotoxicity call was “inactive”. For the compound `O=C(c1cnc2ccccc2c1)C1CC1`, the cytotoxicity call was “inactive”. In the case of `C[C@@H]1CN([C@H](C)CO)C(=O)c2cc(NC(=O)Nc3ccccc3)ccc2O[C@@H]1CN(C)C(=O)Nc1cccc2ccccc12` it was “active”; in that of `C[C@H](CO)N1C[C@H](C)[C@H](CN(C)Cc2ccc(C(=O)Nc3ccccc3N)cc2)Oc2ccc(NC(=O)Nc3ccc(C(F)(F)F)cc3)cc2C1=O`, “active”.
